CCHFV vOTU inh – CCHFV vOTU protease inhibitors, primary screen, biochemical, Pep-AMC substrate, fluorescence. Crimean-Congo hemorrhagic fever virus L polyprotein viral ovarian tumor (vOTU) protease …. inhibition, % at 11.5 µM. 370,000 compounds, 0.55% hits. AID 651958, 2012; note: 0% = vehicle wells with enzyme and 100% = no enzyme wells
Mtb FBA inh – Mtb FBA enzyme inhibitors, primary screen, biochemical, fluorescence, strain H37Rv | Fructose-bisphosphate aldolase (Mycobacterium tuberculosis (strain ATCC 25618 / H37Rv)), … | purified M. tuberculosis FBA, fluorescence read-out | inhibition, % at 1 µM | 360,000 compounds, 2.3% hits; in the data active = inhibition above about 27%;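 note: 0% = vehicle and 100% = reference inhibitor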
Target sequence (P9WQA3 whole entry, looked up): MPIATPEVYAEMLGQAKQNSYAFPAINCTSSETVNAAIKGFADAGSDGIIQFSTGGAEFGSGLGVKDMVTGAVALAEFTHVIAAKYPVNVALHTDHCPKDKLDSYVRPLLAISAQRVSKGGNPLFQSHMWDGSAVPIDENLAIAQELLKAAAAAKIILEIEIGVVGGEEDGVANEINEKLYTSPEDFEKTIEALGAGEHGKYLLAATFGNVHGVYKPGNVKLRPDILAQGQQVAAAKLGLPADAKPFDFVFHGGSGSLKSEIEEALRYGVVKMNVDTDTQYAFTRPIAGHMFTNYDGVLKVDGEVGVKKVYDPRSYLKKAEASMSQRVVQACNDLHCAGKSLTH
RecA splice inh – Mtb RecA intein splicing inhibitors, primary screen, biochemical, fluorescence, HTS; Protein RecA (Mycobacterium tuberculosis (strain ATCC 25618 / H37Rv)), P9WHJ3; cell-free RecA intein splicing; inhibition, % (no concentration beside the values); 290,000 compounds, 0.75% hits; AID 2221, 2009; in the data active = inhibition above about 30%;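 note: 0% = vehicle wells and 100% = reference inhibitor control wells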
GDH-TPI counter-1 – GDH-TPI coupling enzyme inhibitors, primary screen, artefact control for M. tuberculosis FBA inhibitor project, biochemical, absorbance, full deck | AID 588335, 2011 | 360,000 compounds, 1.2% hits | inhibition, % at 4.8 µM | GDH-TPI coupled enzyme counterscreen, NADH absorbance;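 note: 0% = DMSO wells and 100% = wells lacking the enzyme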
Mtb FBA inh conf – M. tuberculosis aldolase blockers, biochemical, fluorescence, strain H37Rv, confirmation. 5,600 compounds, 78% hits. shares compounds with Mtb FBA inh. purified M. tuberculosis FBA, fluorescence read-out. inhibition, % at 1 µM; in the data active = inhibition above about 27%;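 note: 0% = vehicle wells and 100% = reference inhibitor wells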
GDH-TPI counter-2 – GDH-TPI coupling enzyme inhibitors, artefact control for M. tuberculosis FBA inhibitor project, biochemical, fluorescence, high throughput. shares compounds with Mtb FBA inh. GDH-TPI coupled enzyme counterscreen. inhibition, % at 1 µM. 5,600 compounds, 81% hits; in the data active = inhibition above about 10%
GDH-TPI DR – GDH-TPI coupling enzyme inhibitors, dose response, artefact control for M. tuberculosis FBA inhibitor project, biochemical, fluorescence, IC50 | GDH-TPI coupled enzyme assay, artifact counterscreen | IC50, µM | 170 compounds, 79% hits | shares compounds with Mtb FBA inh; call rule not given here
Numbers without * were called inactive; x = no result given; + = active, no number. Most compounds without a hit are left out; they make up all but 4.2% or so of the library. Cut-off read from the data, not from the text of the source, unless noted: active = inhibition above about 30%; inactive = the rest.

SMILES	CCHFV vOTU inh	Mtb FBA inh	RecA splice inh	GDH-TPI counter-1	Mtb FBA inh conf	GDH-TPI counter-2	others
COc1ccc(C(=O)/C=C/c2ccc(OC)c(COc3ccccc3F)c2)cc1	1	0	18	21	x	x
Nc1ncnc2c1ncn2[C@@H]1O[C@H](C(=O)N[C@H]2c3ccccc3C[C@H]2OC=O)[C@@H](O)[C@H]1O	-6	3	x	x	x	x
Cc1ccc(S(=O)(=O)CCC(O)c2ccc(Cl)cc2)cc1 (centres undefined)	4	2	-5	-4	x	x
CCOCCCn1c(=N)c(C(=O)NCc2ccc3c(c2)OCO3)cc2c(=O)n3ccccc3nc21	3	x	-16	x	x	x
Cc1ccc(C(=O)N/N=C/c2ccc(-c3cccc(Cl)c3)o2)cn1	-7	1	-4	28	x	x
CC(C)Cc1nc(C(N)=O)c2[nH]c(=O)n(-c3ccc(F)cc3)c2n1	5	10	-1	2	x	x
O=C(O)CNS(=O)(=O)c1ccc2c(c1)C(=O)c1cc(S(=O)(=O)NCC(=O)O)ccc1-2	17	2	-2	12	x	x
CCCCN(CC)C(=O)c1cc2c(=O)n3cccc(C)c3nc2s1	-52	70*	-15	11	+	167*
COC(=O)CN(Cc1cn(Cc2ccccc2)nn1)S(=O)(=O)c1ccccc1Br	-8	x	x	x	x	x
O=C(O)c1c(-c2ccccc2)c2oc3ccccc3c2[nH]c1=O	-12	108*	-2	17	90*	70*
CCCCCNc1nc2sc3c(c2c(=O)n1-c1cccc(Cl)c1)CCN(C)C3	-17	52*	-5	21	109*	89*
CN1N=C2c3ccccc3CCC2C1c1ccc(F)cc1 (centres undefined)	-9	0	-3	0	x	x
O=C(O)c1ccc2c(c1)-c1nc3ccccc3n1C2=O	-9	51*	3	-1	44*	36*
Fc1ccc2cc(-c3ccccc3)ncc2c1	-6	49*	x	21	88*	71*
CCCCN(CCCNC(=S)NCCCc1cnc[nH]1)c1ccc(Br)cn1	0	-2	x	3	x	x
O=S(c1cc(Cl)cc(Cl)c1O)c1cc(Cl)cc(Cl)c1O	28	x	x	x	x	x
COc1ccc(-c2cc3ccccc3oc2=O)cc1	-47	60*	-1	13	+	+
Cc1ccc(CN2CCCCC(NC(=O)c3ccc4ccccc4c3)C2=O)cc1 (centres undefined)	5	x	x	x	x	x
OCCCNc1cc(-c2ccccc2)nc2cc(-c3ccc(F)cc3)nn12	-60	59*	-8	15	102*	77*
Cc1nc(C(=O)O)cc2c1[nH]c1ccccc12	-134	85*	-13	15	+	+
CCOC(=O)CC[C@@]1(C(=O)OCC)C[C@@H](CC(=O)N2CCN(C(=O)c3ccco3)CC2)C(=O)N2CCCC=C21	-9	x	x	x	x	x
CCCC(=O)Nc1ccc(-c2nc3cc(C)c(C)cc3o2)cc1	-17	87*	2	24	40*	40*
Fc1cccc(NC(=S)Nc2cccc3ccccc23)c1	-16	67*	3	-2	+	+
CCN(CC)CCCNc1cc2n(c(=O)n1)CCc1cc(OC)c(OC)cc1-2	-44	41*	-2	17	-5	-6
CCCc1cc(=O)oc2cc(C)cc(OC(C)C(=O)NCc3ccncc3)c12 (centres undefined)	-11	58*	1	5	+	+
SMILES	CCHFV vOTU inh	Mtb FBA inh	RecA splice inh	GDH-TPI counter-1	Mtb FBA inh conf	GDH-TPI counter-2	others
O=C(COc1ccccc1)Nc1ccc(-c2nnc(-c3ccco3)o2)cc1	-12	36*	6	3	4	5
Cc1cc(C)c(NC(=O)CNC(=O)c2cc(C3CC3)nc3c2cnn3C(C)C)c(C)c1	5	35*	x	8	121*	92*
Cc1csc(=O)n1CC(=O)OCC(=O)Nc1cc(Cl)ccc1[N+](=O)[O-]	0	-1	2	11	x	x
Cc1ccc(-c2[nH]nc3c2C(c2ccccc2OC(=O)N2CCOCC2)C(C#N)=C(N)O3)cc1 (centres undefined)	-9	x	x	x	x	x
COC(=O)C1(C)Nc2ccccc2C(=O)N1c1ccccc1OC (centres undefined)	-31	29*	1	9	86*	56*
CC(C)C(=O)Nc1ccc(-c2nnc(-c3ccccc3)o2)cc1	-3	33*	-1	-1	47*	36*
CCOc1cccc(C2C(C#N)=C(N)Oc3cc(C)[nH]c(=O)c32)c1OCC (centres undefined)	5	3	1	0	x	x
Cc1c(OCC(=O)N2CCN(c3ccccc3)CC2)ccc2c3c(c(=O)oc12)CCCC3	-7	-7	1	-8	x	x
O=C(CN1CCOCC1)N1CCOCC1	18	4	x	12	x	x
Cc1ccc(NS(=O)(=O)c2ccc(Br)cc2)nc1	-11	28*	-1	-3	+	+
Cc1cccc(-n2c(=O)[nH]c3c(C(N)=O)nc(CC(C)C)nc32)c1	16	46*	-3	9	94*	76*
COc1ccc(C(=O)NNC2=CC(=O)CC(C)(C)C2)cc1	8	0	0	14	x	x
CC(Oc1ccc2c(c1)oc(=O)c1ccccc12)C(=O)NCCCN1CCOCC1 (centres undefined)	-45	64*	0	11	11	10	GDH-TPI DR=2.9*
CCC1CN(C(=O)NCc2ccccc2)c2ccccc2O1 (centres undefined)	-5	2	0	-6	x	x
Cc1cc(OCC(=O)Nc2ccc(CCO)cc2)c2c(C)c(C)c(=O)oc2c1	-17	33*	0	7	1	-3
Cc1ccc(C2CC(c3ccccc3)=NN2c2ccccc2)o1 (centres undefined)	-23	43*	1	6	15	8	GDH-TPI DR=1.3*
C=CCOC(=O)Nc1c(C(=O)OC)[nH]c2ccc(Cl)cc12	8	40*	3	17	0	-3
O=C(CCN1C(=O)c2cccc3cccc(c23)C1=O)NCC1CCCO1 (centres undefined)	-18	34*	-4	25	156*	97*
Cc1ccc(-c2ccc(C(=O)NCc3ccccc3)o2)c2ccccc12	-8	61*	3	11	120*	74*
COC(=O)[C@@]12CCCCC3=C1N(CCC3)C(=O)[C@H]2CC(=O)NCCCCc1ccccc1	-2	x	x	x	x	x
